“And” between values parts separate entries of the source, which are not always exact repeats. Equal values may be shown once. Records with an inconclusive call do not appear. More than one record can exist for a structure, and the calls need not agree. The source made the active and inactive calls. Unless noted, the call rests on the fitted dose curve; in most records, active means well fitted curve in the direction sought with a large enough effect; inconclusive means small, poorly fitted or top-dose-only effect, or another doubt; inactive means no such curve, though single readings can be large; an effect the other way counts as inactive or inconclusive.
Experiments:
[1] = tested on: CASKI; assay: Primary qHTS to identify gynecologic anti-cancer compounds using libraries of approved drugs and bioactive compounds (AID 1345084); conditions: Gynecologic cancer cell panel viability, ATPlite luminescence, 48 h; series mostly up to 57.5 µM; further: nearly all actives have a fitted effect of over 55% in size; further: potency means the concentration at half of the fitted maximal effect
Method in brief: (§1)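 Five-concentration response, 48 h; readout is ATP-driven luciferase luminescence.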

[2] = tested on: Es-2; assay: as above; conditions: Gynecologic cancer cell panel viability, ATPlite luminescence, 48 h; series mostly up to 57.5 µM
Method in brief: as §1

[3] = tested on: HeLa; assay: as above; conditions: Gynecologic cancer cell panel viability, ATPlite luminescence, 48 h; series mostly up to 57.5 µM
Method in brief: as §1

[4] = tested on: Hek293T; assay: as above; conditions: Gynecologic cancer cell panel viability, ATPlite luminescence, 48 h, control line for the selectivity index; series mostly up to 57.5 µM
Method in brief: as §1

[5] = tested on: JEG-3; assay: as above; conditions: Gynecologic cancer cell panel viability, ATPlite luminescence, 48 h; series mostly up to 57.5 µM
Method in brief: as §1

[6] = tested on: OV90; assay: as above; conditions: Gynecologic cancer cell panel viability, ATPlite luminescence, 48 h; series mostly up to 57.5 µM
Method in brief: as §1

[7] = tested on: SKOV3; assay: as above; conditions: Gynecologic cancer cell panel viability, ATPlite luminescence, 48 h; series mostly up to 57.5 µM
Method in brief: as §1

[8] = tested on: Tov-21-G; assay: as above; conditions: Gynecologic cancer cell panel viability, ATPlite luminescence, 48 h; series mostly up to 57.5 µM
Method in brief: as §1

[9] = tested on: Tov112D; assay: as above; conditions: Gynecologic cancer cell panel viability, ATPlite luminescence, 48 h; series mostly up to 57.5 µM
Method in brief: as §1

[10] = Drug repurposing screens with cells derived from glioblastoma tumor samples (AID 1345199); conditions: GBM patient neurospheres viability, ATP luminescence, 48 h; further: nearly all actives have a fitted effect of over 40% in size; further: potency means the concentration at half of the fitted maximal effect; on activity, negative = cell killing: on the % scale 0 is the no-effect control and ±100 the full control effect
Method in brief: (§2)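 Four patient lines of CD133+ GBM neurospheres were screened at several concentrations; hits were retested in those lines plus three slower-growing GBM lines, using 48-hour treatment and ATP-based viability.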

[11] = tested on: astro; assay: as above; conditions: viability, ATP luminescence, 48 h; series mostly up to 45.9 µM
Method in brief: as §2

[12] = tested on: PA-1; assay: Primary qHTS to identify gynecologic anti-cancer compounds using libraries of approved drugs and bioactive compounds (AID 1345084); conditions: Gynecologic cancer cell panel viability, ATPlite luminescence, 48 h; series mostly up to 57.5 µM; further: nearly all actives have a fitted effect of over 55% in size; further: potency means the concentration at half of the fitted maximal effect
Method in brief: as §1

[13] = target: Nuclear receptor subfamily 1 group I member 2 (Rattus norvegicus) (UniProt Q9R1A7); assay: qHTS assay for small molecule activators of the rat pregnane X receptor (rPXR) signaling pathway (AID 651751; call rule not given here; further: 0% is about no effect); conditions: rPXR reporter cells, luciferase (One-Glo), 24 h
Sequence of Nuclear receptor subfamily 1 group I member 2 (Rattus norvegicus) (Q9R1A7 whole entry, looked up): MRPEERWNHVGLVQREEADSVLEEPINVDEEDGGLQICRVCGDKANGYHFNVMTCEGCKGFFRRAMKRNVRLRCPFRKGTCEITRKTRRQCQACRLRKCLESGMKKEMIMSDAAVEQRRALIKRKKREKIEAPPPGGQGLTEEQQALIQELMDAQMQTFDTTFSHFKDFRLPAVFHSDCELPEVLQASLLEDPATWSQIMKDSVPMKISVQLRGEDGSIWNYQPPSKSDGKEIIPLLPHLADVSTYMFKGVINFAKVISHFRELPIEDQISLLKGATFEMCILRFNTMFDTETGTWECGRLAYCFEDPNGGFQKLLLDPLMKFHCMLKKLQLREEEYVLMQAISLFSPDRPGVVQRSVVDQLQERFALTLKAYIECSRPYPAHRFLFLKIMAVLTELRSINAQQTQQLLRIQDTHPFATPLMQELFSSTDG

[14] = qHTS assay for small molecule activators of the human pregnane X receptor (PXR) signaling pathway (AID 720659; call rule not given here; further: 0% is about no effect)
[15] = qHTS assay to identify inhibitors of the type 1 interferon - major histocompatibility complex class I in skeletal muscle: Counter screen cell viability and HiBit confirmation (AID 1347412); conditions: iHSKM muscle cells + IFN-b, HiBiT or CellTiter-Glo, 24 h, at 45.9 µM (top of the series); further: on the % scale 0 is the no-effect control and ±100 the full control effect; nearly all actives have a fitted effect of over 60% in size
Method in brief: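 Duplicate plates, pinned identically: one read for HiBiT-tagged endogenous HLA-B luminescence, the other for ATP-content viability via CellTiter Glo. Cells were genome-engineered human myoblasts given 4 ng/ml IFN-b; compounds 12-pt, 1:3 from 46 uM final; 24 hr exposure.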

[16] = at 45.9 µM (top of the series), tumour line B
[17] = at 45.9 µM (top of the series), tumour line D
[18] = at 46.1 µM (top of the series), tumour line C
[19] = at 46 µM (top of the series), tumour line A

NC1CCN(c2cccc(Cl)n2)CC1
active: Potency ([10]; tumour line A) 11.2 µM
inactive: Potency [1] | Potency [2] | Potency [3] | Potency [4] | Potency [5] | Potency [6] | Potency [7] | Potency [8] | Potency [9] | activity, negative = cell killing [10, 16] -8.95% | activity, negative = cell killing [10, 17] 3.86% | activity, negative = cell killing [10, 18] -16% | Potency [11]

COC(=O)C1=C(C)NC(C)=C(C(=O)OC)C1c1ccccc1[N+](=O)[O-]
inactive: Potency [1] | Potency [2] | Potency [4] | Potency [5] | Potency [6] | Potency [12] | Potency [7] | Potency [8] | Potency [9]

[Cl][In]([Cl])[Cl]
inactive: Potency [1] | Potency [2] | Potency [3] | Potency [5] | Potency [6] | Potency [12] | Potency [7] | Potency [8] | Potency [9] | Potency [11] | max response [13] -5.11% | outcome [14]

CCN(CC)CCCC(C)Nc1c2ccc(Cl)cc2nc2ccc(OC)cc12 (stereo unspecified)
active: Potency [6] 8.91 µM | Potency [11] 20 µM
inactive: Potency [2] | Potency [3] | Potency [9]

CC(=O)O[C@@]12CO[C@@H]1C[C@H](O)[C@@]1(C)C(=O)[C@H](O)C3=C(C)[C@@H](OC(=O)[C@H](O)[C@@H](NC(=O)OC(C)(C)C)c4ccccc4)C[C@@](O)([C@@H](OC(=O)c4ccccc4)[C@H]21)C3(C)C
inactive: Potency [1] | Potency [4] | Potency [5] | Potency [6] | Potency [9] | activity change, negative = inhibition ([15]; HiBiT) -20.7% | activity change, negative = inhibition ([15]; Viability) -25.4%

CSc1ccc2c(c1)C(N1CCN(C)CC1)Cc1ccccc1S2 (stereo unspecified)
active: Potency [11] 20 µM
inactive: Potency [1] | Potency [2] | Potency [3] | Potency [4] | Potency [5] | Potency [12] | Potency [8] | Potency [9]

CC(CN1c2ccccc2Sc2ccccc21)N(C)C (stereo unspecified)
active: Potency ([10]; tumour line A) 14.1 µM | Potency ([10]; tumour line B) 20 µM | Potency ([10]; tumour line D) 22.4 µM | Potency [11] 20 µM
inactive: Potency [1] | Potency [2] | Potency [3] | Potency [4] | Potency [5] | Potency [12] | Potency [7] | Potency [8] | Potency [9] | activity, negative = cell killing [10, 18] -1.52% | max response [13] 3.22%

CC[N+](CC)(CC)CCOc1ccc(/C=C/c2ccccc2)cc1
active: Potency [5] 31.6 µM | Potency [6] 17.8 µM | Potency [12] 2.51 µM | Potency [7] 10 µM | Potency [8] 25.1 µM

CNCCC(Oc1ccc(C(F)(F)F)cc1)c1ccccc1 (stereo unspecified)
inactive: Potency [5] | Potency [9] | activity, negative = cell killing [10, 18] -4.69%
active: Potency ([10]; tumour line A) 3.55 µM | Potency ([10]; tumour line B) 20 µM

CC(C)c1c(C(=O)Nc2ccccc2)c(-c2ccccc2)c(-c2ccc(F)cc2)n1CC[C@@H](O)C[C@@H](O)CC(=O)O
active: Potency [11] 11.2 µM
inactive: Potency [1] | Potency [2] | Potency [3] | Potency [4] | Potency [5] | Potency [6] | Potency [7] | Potency [8] | Potency [9]

Oc1cn2c(n1)Nc1ccc(Cl)c(Cl)c1C2
inactive: Potency [1] | Potency [2] | Potency [5] | Potency [6] | Potency [7] | Potency [8] | Potency [9] | activity, negative = cell killing [10, 17] -7.52% | activity, negative = cell killing [10, 18] -8.47% and 1.08% | Potency [11]
active: Potency [12] 0.355 µM

CC(=O)c1ccc2c(c1)N(CCCN(C)C)c1ccccc1S2
active: Potency ([10]; tumour line A) 10 µM
inactive: Potency [1] | Potency [2] | Potency [4] | Potency [5] | Potency [12] | Potency [8] | Potency [9] | activity, negative = cell killing ([10]; at 20 µM (top of the series), tumour line C) -20.2% | activity, negative = cell killing ([10]; at 21.2 µM (top of the series), tumour line B) -19.6% | Potency [11]

NC(=O)c1ncn([C@@H]2O[C@H](CO)[C@@H](O)[C@H]2O)n1
inactive: Potency [1] | Potency [2] | Potency [3] | Potency [4] | Potency [5] | Potency [9] | activity, negative = cell killing [10, 16] -11% | activity, negative = cell killing [10, 17] -8.98% | activity, negative = cell killing [10, 19] -27.6% | activity, negative = cell killing [10, 18] -10.2% | Potency [11] | max response [13] -13.6% | outcome [14]

CN(C)CCCN1c2ccccc2CCc2ccccc21
active: Potency ([10]; tumour line A) 4.47 µM | Potency ([10]; tumour line D) 12.6 µM
inactive: Potency [1] | Potency [5] | activity, negative = cell killing [10, 18] -2.23%

CCCCN(CCCC)CC(O)c1cc(Cl)cc2c1-c1ccc(Cl)cc1/C2=C/c1ccc(Cl)cc1 (stereo unspecified)
inactive: Potency [1] | Potency [2] | Potency [3] | Potency [4] | Potency [5] | Potency [12] | Potency [8] | Potency [9] | Potency [11]

COCCOC(=O)C1=C(C)NC(C)=C(C(=O)OC/C=C/c2ccccc2)C1c1cccc([N+](=O)[O-])c1 (stereo unspecified)
inactive: Potency [2] | Potency [3] | Potency [5] | Potency [6] | Potency [8] | Potency [9] | activity, negative = cell killing [10, 16] 2.48%
active: Potency ([10]; tumour line A) 3.55 µM | Potency ([10]; tumour line C) 18.4 µM | Potency ([10]; tumour line D) 12.6 µM

NC(=O)N/N=C/c1ccc([N+](=O)[O-])o1
39.8 µM (active) and inactive: Potency [8]
inactive: Potency [1] | Potency [4] | Potency [6] | Potency [12] | Potency [9] | activity, negative = cell killing [10, 16] 2.52% | activity, negative = cell killing [10, 17] -11.8% | activity, negative = cell killing [10, 19] -13.9% | activity, negative = cell killing [10, 18] 14.2% | Potency [11] | max response [13] -8.95% and -7.82% | outcome [14]
14.1 µM (active) and inactive: Potency [7]
active: Potency [3] 31.6 µM
31.6 µM (active) and inactive: Potency [2]

— PubChem BioAssay (NCATS)
